# According to PubChem BioAssay (NCATS):
# Results filed as inconclusive are left out. Where a call stands in place of a potency, no number is given. Values without a mark were called inactive. Calls of active or inactive are those of the source. The call rests on the fitted dose curve; in most records, active means well fitted cell-killing curve with a large enough effect; inconclusive means small, poorly fitted or top-dose-only effect, or effect the other way; inactive means no such curve, though single readings can be large or run the other way.
# Legend:
# [1] = Quantitative High-Throughput drug screen in 47 multiple myeloma cell lines against the NCATS MIPE library collection: MM1R_ATCC cell viability assay (AID 1918981); further: nearly all actives have a fitted effect of over 35% in size; further: potency means the concentration at half of the fitted maximal effect
# In short: (§1)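 500 cells/well per myeloma line exposed to pinned MIPE 4.0 compounds for 48 h at 37 °C, 5% CO2. Viability read as ATP by CellTiter-Glo luminescence, normalised to DMSO-only (100%) and media-only (0%) wells.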
# [2] = Quantitative High-Throughput drug screen in 47 multiple myeloma cell lines against the NCATS MIPE library collection: LP1_DSMZ cell viability assay (AID 1918982); further: nearly all actives have a fitted effect of over 35% in size; further: potency means the concentration at half of the fitted maximal effect
# In short: as §1
# [3] = Quantitative High-Throughput drug screen in 47 multiple myeloma cell lines against the NCATS MIPE library collection: KMS28PE_JCRB cell viability assay (AID 1918983); further: nearly all actives have a fitted effect of over 35% in size; further: potency means the concentration at half of the fitted maximal effect
# In short: as §1
# [4] = Quantitative High-Throughput drug screen in 47 multiple myeloma cell lines against the NCATS MIPE library collection: L363_DSMZ cell viability assay (AID 1918984); further: nearly all actives have a fitted effect of over 40% in size; further: potency means the concentration at half of the fitted maximal effect
# In short: as §1
# [5] = Quantitative High-Throughput drug screen in 47 multiple myeloma cell lines against the NCATS MIPE library collection: OCIMY7_PLB cell viability assay (AID 1918987); details: OCI-MY7 myeloma viability, CellTiter-Glo ATP, 48 h; viability (% of DMSO): at 45.8 µM (top of the series); further: nearly all actives have a fitted effect of over 65% in size; further: potency means the concentration at half of the fitted maximal effect
# In short: as §1
# [6] = Quantitative High-Throughput drug screen in 47 multiple myeloma cell lines against the NCATS MIPE library collection: OCIMY5_PLB cell viability assay (AID 1918988); further: nearly all actives have a fitted effect of over 65% in size; further: potency means the concentration at half of the fitted maximal effect
# In short: as §1
# [7] = Quantitative High-Throughput drug screen in 47 multiple myeloma cell lines against the NCATS MIPE library collection: OPM1_PLB cell viability assay (AID 1918989); further: nearly all actives have a fitted effect of over 40% in size; further: potency means the concentration at half of the fitted maximal effect
# In short: as §1
# [8] = Quantitative High-Throughput drug screen in 47 multiple myeloma cell lines against the NCATS MIPE library collection: U266_ATCC cell viability assay (AID 1919864); further: nearly all actives have a fitted effect of over 35% in size; further: potency means the concentration at half of the fitted maximal effect
# In short: as §1
# [9] = Quantitative High-Throughput drug screen in 47 multiple myeloma cell lines against the NCATS MIPE library collection: XG1_PLB cell viability assay (AID 1919866); further: nearly all actives have a fitted effect of over 35% in size; further: potency means the concentration at half of the fitted maximal effect
# In short: as §1
# [10] = Quantitative High-Throughput drug screen in 47 multiple myeloma cell lines against the NCATS MIPE library collection: PE2_PLB cell viability assay (AID 1919869); further: nearly all actives have a fitted effect of over 35% in size; further: potency means the concentration at half of the fitted maximal effect
# In short: as §1
# [11] = Quantitative High-Throughput drug screen in 47 multiple myeloma cell lines against the NCATS MIPE library collection: PCM6_Riken cell viability assay (AID 1919870); further: nearly all actives have a fitted effect of over 30% in size; further: potency means the concentration at half of the fitted maximal effect
# In short: as §1
# [12] = Quantitative High-Throughput drug screen in 47 multiple myeloma cell lines against the NCATS MIPE library collection: RPMI8226_ATCC cell viability assay (AID 1919871); further: nearly all actives have a fitted effect of over 30% in size; further: potency means the concentration at half of the fitted maximal effect
# In short: as §1
# [13] = Quantitative High-Throughput drug screen in 47 multiple myeloma cell lines against the NCATS MIPE library collection: OPM2_DSMZ cell viability assay (AID 1919872); further: nearly all actives have a fitted effect of over 30% in size; further: potency means the concentration at half of the fitted maximal effect
# In short: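 Steps: seed 500 cells per well; pin-transfer MIPE 4.0 library; incubate 48 h at 37C, 5% CO2, humidified; add CellTiter-Glo, 5 min room temperature; read luminescence.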
# [14] = Quantitative High-Throughput drug screen in 47 multiple myeloma cell lines against the NCATS MIPE library collection: KMS34_JCRB cell viability assay (AID 1918985); further: nearly all actives have a fitted effect of over 40% in size; further: potency means the concentration at half of the fitted maximal effect
# In short: as §1
# [15] = Quantitative High-Throughput drug screen in 47 multiple myeloma cell lines against the NCATS MIPE library collection: SKMM1_PLB cell viability assay (AID 1919863); details: SKMM1 myeloma viability, CellTiter-Glo ATP, 48 h; viability: active compounds read low; further: nearly all actives have a fitted effect of over 35% in size; further: potency means the concentration at half of the fitted maximal effect
# In short: as §1
# [16] = Quantitative High-Throughput drug screen in 47 multiple myeloma cell lines against the NCATS MIPE library collection: KMS28BM_JCRB cell viability assay (AID 1919874); further: nearly all actives have a fitted effect of over 35% in size; further: potency means the concentration at half of the fitted maximal effect
# In short: as §1
# [17] = Quantitative High-Throughput drug screen in 47 multiple myeloma cell lines against the NCATS MIPE library collection: XG6_PLB cell viability assay (AID 1919865); further: nearly all actives have a fitted effect of over 40% in size; further: potency means the concentration at half of the fitted maximal effect
# In short: as §1
# [18] = Quantitative High-Throughput drug screen in 47 multiple myeloma cell lines against the NCATS MIPE library collection: KMS11_JCRBsus cell viability assay (AID 1919873); further: nearly all actives have a fitted effect of over 50% in size; further: potency means the concentration at half of the fitted maximal effect
# In short: as §1
# [19] = Quantitative High-Throughput drug screen in 47 multiple myeloma cell lines against the NCATS MIPE library collection: VP6_DJ cell viability assay (AID 1919867)
# In short: as §1
# [20] = Quantitative High-Throughput drug screen in 47 multiple myeloma cell lines against the NCATS MIPE library collection: UTMC2_PLB cell viability assay (AID 1919868); details: CellTiter-Glo ATP luminescence, 48 h; viability (% of DMSO control): at 45.8 µM (top of the series); further: nearly all actives have a fitted effect of over 55% in size
# In short: as §1
structure (smiles),measurement,setting,value
O=C(O)CCC1CCC(c2cc(F)ccc2F)(S(=O)(=O)c2ccc(Cl)cc2)CC1 (configuration not stated),Potency,[1],inactive
same,Potency,[2],inactive
same,Potency,[3],inactive
same,Potency,[4],16.6 µM (active)
same,Potency,[5],2.64 µM (active)
same,Potency,[6],inactive
same,Potency,[7],5.26 µM (active)
same,Potency,[8],6.62 µM (active)
same,Potency,[9],9.35 µM (active)
same,Potency,[10],inactive
same,Potency,[11],13.2 µM (active)
same,Potency,[12],inactive
same,Potency,[13],inactive
CCCCCNC(=O)N1CCC(CN(Cc2ccc(Cl)cc2)Cc2ccc([N+](=O)[O-])s2)C1 (configuration not stated),Potency,[1],14.8 µM (active)
same,Potency,[2],29.6 µM (active)
same,Potency,[3],20.9 µM (active)
same,Potency,[4],20.9 µM (active)
same,Potency,[14],26.4 µM (active)
same,Potency,[5],16.6 µM (active)
same,Potency,[6],23.5 µM (active)
same,Potency,[15],18.7 µM (active)
same,Potency,[8],16.6 µM (active)
same,Potency,[10],23.5 µM (active)
same,Potency,[12],26.4 µM (active)
same,Potency,[16],18.7 µM (active)
CN1[C@@H]2CCC[C@@H]1CC(NC(=O)c1nn(C)c3ccccc13)C2 (some centres not stated),Potency,[1],inactive
same,Potency,[2],inactive
same,Potency,[3],inactive
same,Potency,[4],inactive
same,Potency,[14],inactive
same,Potency,[6],inactive
same,Potency,[7],inactive
same,viability,[15],111%
same,Potency,[17],inactive
same,Potency,[9],inactive
same,Potency,[10],inactive
same,Potency,[12],inactive
same,Potency,[13],inactive
same,Potency,[18],inactive
same,Potency,[16],inactive
N#Cc1ccc(NC(=O)Nc2ccccc2Br)c2n[nH]nc12,Potency,[1],inactive
same,Potency,[2],inactive
same,Potency,[3],inactive
same,Potency,[4],13.2 µM (active)
same,Potency,[14],inactive
same,viability,[15],115%
same,Potency,[17],5.26 µM (active)
same,Potency,[19],10.5 µM (active)
same,Potency,[13],inactive
COc1ccc2cccc(CCNC(C)=O)c2c1,Potency,[1],inactive
same,Potency,[2],inactive
same,Potency,[3],inactive
same,Potency,[4],inactive
same,Potency,[5],inactive
same,viability,[15],129%
same,Potency,[17],inactive
same,Potency,[9],inactive
same,Potency,[10],inactive
same,Potency,[11],inactive
same,Potency,[12],inactive
same,Potency,[13],inactive
same,Potency,[18],inactive
same,Potency,[16],inactive
Nc1ncnc2c1nc(Cl)n2[C@@H]1O[C@H](CO)[C@@H](O)[C@@H]1O,Potency,[1],0.935 µM (active)
same,Potency,[2],20.9 µM (active)
same,Potency,[3],18.7 µM (active)
same,Potency,[4],20.9 µM (active)
same,Potency,[14],11.8 µM (active)
same,Potency,[6],0.418 µM (active)
same,Potency,[15],14.8 µM (active)
same,Potency,[8],14.8 µM (active)
same,Potency,[17],1.18 µM (active)
same,Potency,[9],16.6 µM (active)
same,Potency,[19],1.32 µM (active)
same,Potency,[10],0.235 µM (active)
same,Potency,[18],20.9 µM (active)
same,Potency,[16],13.2 µM (active)
CC[C@]1(O)C[C@@H]2CN(CCc3c([nH]c4ccccc34)[C@@](C(=O)OC)(c3cc4c(cc3OC)N(C=O)[C@@H]3C45CCN4CC=C[C@](CC)([C@H]45)[C@@H](OC(C)=O)[C@]3(O)C(=O)OC)C2)C1 (some centres not stated),Potency,[1],20.9 µM (active)
same,Potency,[2],20.9 µM (active)
same,Potency,[3],23.5 µM (active)
same,Potency,[4],inactive
same,Potency,[14],23.5 µM (active)
same,Potency,[5],9.35 µM (active)
same,Potency,[6],20.9 µM (active)
same,Potency,[15],20.9 µM (active)
same,Potency,[8],23.5 µM (active)
same,Potency,[10],16.6 µM (active)
same,Potency,[13],23.5 µM (active)
C[N+]1(C)[C@@H]2CC(OC(=O)[C@H](CO)c3ccccc3)C[C@H]1[C@H]1O[C@@H]12 (some centres not stated),Potency,[1],inactive
same,Potency,[2],inactive
same,Potency,[3],inactive
same,Potency,[4],inactive
same,Potency,[14],inactive
same,Potency,[7],inactive
same,Potency,[17],23.5 µM (active)
same,Potency,[20],inactive
same,Potency,[11],inactive
same,Potency,[12],inactive
same,Potency,[13],inactive
same,Potency,[18],inactive
same,Potency,[16],inactive
O=C(O)c1ccccc1C(=O)Nc1ccc(-c2ccccc2)cc1,Potency,[1],inactive
same,Potency,[2],inactive
same,Potency,[3],inactive
same,Potency,[4],inactive
same,Potency,[14],inactive
same,Potency,[6],inactive
same,Potency,[8],inactive
same,Potency,[20],inactive
same,Potency,[10],inactive
same,Potency,[12],inactive
same,Potency,[13],inactive
same,Potency,[18],inactive
same,Potency,[16],inactive
CCn1cc(C(=O)O)c(=O)c2ccc(C)nc21,Potency,[1],inactive
same,Potency,[2],inactive
same,Potency,[3],inactive
same,Potency,[4],inactive
same,Potency,[14],inactive
same,Potency,[7],inactive
same,viability,[15],130%
same,Potency,[17],inactive
same,Potency,[9],inactive
same,Potency,[10],inactive
same,Potency,[12],inactive
same,Potency,[13],inactive
Cc1nnc(C(C)C)n1C1C[C@H]2CC[C@@H](C1)N2CC[C@H](NC(=O)C1CCC(F)(F)CC1)c1ccccc1 (some centres not stated),Potency,[1],inactive
same,Potency,[2],inactive
same,Potency,[3],inactive
same,Potency,[4],inactive
same,Potency,[6],inactive
same,Potency,[7],inactive
same,viability,[15],147%
same,Potency,[8],11.8 µM (active)
same,Potency,[17],4.69 µM (active)
same,Potency,[20],inactive
same,Potency,[12],inactive
same,Potency,[13],inactive
same,Potency,[18],inactive
same,Potency,[16],inactive
CC=CC(=O)N(CC)c1ccccc1C,Potency,[1],inactive
same,Potency,[2],inactive
same,Potency,[3],inactive
same,Potency,[4],inactive
same,Potency,[6],inactive
same,Potency,[7],inactive
same,viability,[15],126%
same,Potency,[8],inactive
same,Potency,[17],23.5 µM (active)
same,Potency,[9],26.4 µM (active)
same,Potency,[19],29.6 µM (active)
same,Potency,[20],inactive
same,Potency,[10],inactive
same,Potency,[12],3.72 µM (active)
same,Potency,[13],inactive
same,Potency,[18],inactive
same,Potency,[16],inactive
